This is part of a sample that, as a whole, favours compounds with a hit. Of some 83,000 tested, about 20% had one in any assay.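 Interpretation: 100, growth as untreated; towards 0, rising growth inhibition; 0, no net growth; 0 to -100, cell death. Compounds scoring below 10 were considered active.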 Values without a mark were called inactive. Activity calls are given as the source filed them.
What was measured:
Assay in all cases: NCI-60 one-dose screen, 48 h (100 = growth as untreated, 0 = no growth, -100 = all killed)
Conditions in all cases: 10 µM unless noted
[1] = test system: NCI-H23 lung
[2] = test system: NCI-H226 lung
[3] = test system: NCI-H322M lung
[4] = test system: HOP-62 NSCLC
[5] = test system: NCI-H460 lung
[6] = test system: HOP-92 NSCLC
[7] = test system: NCI-H522 lung
[8] = test system: A549/ATCC NSCLC
[9] = test system: 786-0 renal
[10] = test system: COLO 205 colon

## O=c1[nH]c(CCl)nc2c1cnn2-c1ccccc1
[1]
  growth: 101%
[2]
  growth: 110%
[3]
  growth: 101%
[4]
  growth: 125%
[5]
  growth: 101%
[6]
  growth: 101%
[7]
  growth: 103%
[8]
  growth: 98.6%
[9]
  growth: 77.9%
[10]
  growth: 114%

## CS(=O)(=O)c1ccc(-c2nn(-c3ccccc3)cc2/C=C/C(=O)c2ccc(Br)cc2)cc1
[1]
  growth: 100%
[2]
  growth: 101%
[3]
  growth: 95.4%
[4]
  growth: 105%
[5]
  growth: 93.9%
[6]
  growth: 114%
[7]
  growth: 82.6%
[8]
  growth: 96.5%
[9]
  growth: 91.5%

## COc1ccc(-c2nc3cc(Cl)c(Cl)cc3n2CC(=O)N=Nc2c(O)[nH]c3ccc(Cl)cc23)cc1
[1]
  growth: 21.2%
[2]
  growth: -8.97% (active)
[3]
  growth: 46.1%
[4]
  growth: 0.657% (active)
[5]
  growth: 16.9%
[6]
  growth: -28% (active)
[7]
  growth: 37.6%
[8]
  growth: 18.5%
[9]
  growth: 24.7%

## CC(C)(C)n1nnnc1C(Nc1nccs1)c1cc2cccc3ccc4cccc1c4c32 (stereo not drawn)
[1]
  growth: 100%
[2]
  growth: -13% (active)
[3]
  growth: 95.5%
[4]
  growth: 84.9%
[5]
  growth: 99.8%
[6]
  growth: 103%
[7]
  growth: 100%
[8]
  growth: 108%
[9]
  growth: 107%

## COc1ccc(NS(=O)(=O)c2ccc(-c3cnc(C4CC4)o3)cc2)cc1Cl
[1]
  growth: 37.3%
[2]
  growth: 35.5%
[3]
  growth: 52.2%
[4]
  growth: 30.2%
[5]
  growth: 18.3%
[6]
  growth: 55.4%
[7]
  growth: 33.2%
[8]
  growth: 46.1%
[9]
  growth: 46.7%

## NS(=O)(=O)c1ccc(-n2cc(CC=O)nn2)cc1
[1]
  growth: 105%
[2]
  growth: 99%
[3]
  growth: 111%
[4]
  growth: 105%
[5]
  growth: 105%
[6]
  growth: 94.8%
[7]
  growth: 94.5%
[8]
  growth: 103%
[9]
  growth: 102%

## COc1cc2cc(Oc3ccc(NC(=O)c4cccc(C(F)(F)F)c4)cc3)c(C)nc2cc1OCCN(C)C
[1]
  growth: 90.4%
[2]
  growth: 95.5%
[3]
  growth: 104%
[4]
  growth: 97.9%
[5]
  growth: 47.1%
[6]
  growth: 62%
[7]
  growth: 99.9%
[8]
  growth: 89.2%
[9]
  growth: 60.1%

## CCCCCCCCNC(=O)c1ccc(Cn2c(CCCC)nc3c(N)nc4ccccc4c32)cc1
[1]
  growth: 38.8%
[2]
  growth: 87.7%
[3]
  growth: 85.3%
[4]
  growth: 75.5%
[5]
  growth: 3.61% (active)
[6]
  growth: 26.2%
[7]
  growth: -50.4% (active)
[8]
  growth: 57.7%
[9]
  growth: -78.3% (active)
[10]
  growth: -8.18% (active)

## CC(=O)Nc1cccc(-n2cnc3cc(-c4ccc(O)cc4)ccc32)c1
[1]
  growth: 47.8%
[2]
  growth: 37.9%
[3]
  growth: 56.6%
[4]
  growth: 38.4%
[5]
  growth: 15.9%
[6]
  growth: 49.5%
[7]
  growth: -29.8% (active)
[8]
  growth: 50.4%
[9]
  growth: 45.6%

## C#CCOc1ccc(/C=N/Nc2nc(-c3cc(Cl)ccc3Cl)cs2)cc1
[1]
  growth: 75.3%
[2]
  growth: 77.2%
[3]
  growth: 105%
[4]
  growth: 104%
[5]
  growth: 96.8%
[6]
  growth: 69.7%
[7]
  growth: 84.3%
[8]
  growth: 103%
[9]
  growth: 107%
[10]
  growth: 105%

## CN1CCN(c2nc(-c3cnc4ccccc4n3)cc3ccccc23)CC1
[1]
  growth: 90.9%
[2]
  growth: 99.9%
[3]
  growth: 96.7%
[4]
  growth: 95.9%
[5]
  growth: 41.3%
[6]
  growth: 17.3%
[7]
  growth: 86.9%
[8]
  growth: 75.9%
[9]
  growth: 56.4%
[10]
  growth: -65.2% (active)

## Oc1ccc(CSc2nnc(-c3ccc(Cl)cc3)o2)c2cccnc12
[1]
  growth: 27.6%
[2]
  growth: 60.2%
[3]
  growth: 26.1%
[4]
  growth: 21.5%
[5]
  growth: 5.72% (active)
[6]
  growth: 21.8%
[7]
  growth: 32%
[8]
  growth: 19.6%
[9]
  growth: 27.9%
[10]
  growth: 97.4%

## NC(=O)c1c(NC(=O)c2cccc(C(F)(F)F)c2F)sc2c1CCC(=O)C2
[1]
  growth: 4.57% (active)
[2]
  growth: 24.8%
[3]
  growth: 98.6%
[4]
  growth: 58.4%
[5]
  growth: 10.9%
[6]
  growth: 13.8%
[7]
  growth: -11.4% (active)
[8]
  growth: 64.8%
[9]
  growth: 30.2%
[10]
  growth: -9.67% (active)

## COC[C@@]1(C)CC[C@]2(C)CC[C@]3(C)C(=CC[C@@H]4[C@@]5(C)CCCNC(C)(C)[C@@H]5CC[C@]43C)C2C1 (stereo partly drawn)
[1]
  growth: 75.4%
[2]
  growth: 81.3%
[3]
  growth: 89.4%
[4]
  growth: 83.9%
[5]
  growth: 29.8%
[6]
  growth: 73%
[7]
  growth: 76.7%
[8]
  growth: 55.7%
[9]
  growth: 59.1%
[10]
  growth: 22%

## COc1ccc(N)cc1C(=O)Nc1cccc(-c2cc(=O)c3c(OC)c(OC)c(OC)cc3o2)c1
[1]
  growth: 63.7%
[2]
  growth: 61.7%
[3]
  growth: 72.5%
[4]
  growth: 69.6%
[5]
  growth: 61.5%
[6]
  growth: 8.78% (active)
[7]
  growth: 60.5%
[8]
  growth: 69.3%
[9]
  growth: 53.8%
[10]
  growth: 84.7%

## O=S(=O)(Nc1ccc(C2CC2)cc1)c1ccc(-c2cnc(C3CC3)o2)cc1
[1]
  growth: 73.9%
[2]
  growth: 74.9%
[3]
  growth: 92.3%
[4]
  growth: 62.2%
[5]
  growth: 73.2%
[6]
  growth: 77.3%
[7]
  growth: 59.6%
[8]
  growth: 62.2%
[9]
  growth: 88.5%
[10]
  growth: 88.9%

## Clc1ccccc1/C=C/c1nn2c(-c3ccncc3)nnc2s1
[1]
  growth: 99%
[2]
  growth: 91%
[3]
  growth: 100%
[4]
  growth: 108%
[5]
  growth: 102%
[6]
  growth: 103%
[7]
  growth: 101%
[8]
  growth: 106%
[9]
  growth: 96.9%
[10]
  growth: 115%

## O=C1Nc2cc(OC(F)(F)F)ccc2Oc2ccc(-c3ccnc(N4CCNCC4)c3)cc21
[1]
  growth: 27.4%
[2]
  growth: 53%
[3]
  growth: 39%
[4]
  growth: 21.6%
[5]
  growth: -80.6% (active)
[6]
  growth: -0.729% (active)
[7]
  growth: -57.2% (active)
[8]
  growth: 9.42% (active)
[9]
  growth: -62.7% (active)
[10]
  growth: -80.2% (active)

## N#Cc1c(NC(=O)c2ccccc2C(F)(F)F)sc2c1CCC(=O)C2
[1]
  growth: 3.19% (active)
[2]
  growth: 13.6%
[3]
  growth: 95.5%
[4]
  growth: 33%
[5]
  growth: 13.5%
[6]
  growth: -36.7% (active)
[7]
  growth: -4.76% (active)
[8]
  growth: 75.4%
[9]
  growth: 28.7%
[10]
  growth: -18.2% (active)

## O=C1[C@@H]2Cc3c([nH]c4ccccc34)[C@H](c3c(Cl)cccc3Cl)N2C(=O)CN1C1CCN(Cc2ccccc2)CC1
[1]
  growth: 41.7%
[2]
  growth: 74.9%
[3]
  growth: 77.7%
[4]
  growth: 81.3%
[5]
  growth: 9.15% (active)
[6]
  growth: 42.8%
[7]
  growth: 63.5%
[8]
  growth: 12.7%
[9]
  growth: -26.6% (active)
[10]
  growth: 75%

## COc1cc(C2CC(c3ccc(Nc4nc(NCCO)nc(Nc5ccc(Cl)cc5)n4)cc3)=Nc3c(N)nc(N)nc3N2)cc(OC)c1OC (stereo not drawn)
[1]
  growth: 74%
[2]
  growth: 81.7%
[3]
  growth: 82.2%
[4]
  growth: 43.3%
[5]
  growth: 56.3%
[6]
  growth: 43.5%
[7]
  growth: 60.7%
[8]
  growth: 103%
[9]
  growth: 46.9%
[10]
  growth: 90.4%

## COc1ccc2c(c1)oc1c3[nH]c4ccccc4c3c3c(c21)C(=O)N(O)C3=O
[1]
  growth: 31.6%
[2]
  growth: 79.9%
[3]
  growth: 65.5%
[4]
  growth: 13.2%
[5]
  growth: 5.34% (active)
[6]
  growth: 98.7%
[7]
  growth: 43%
[8]
  growth: 74.3%
[9]
  growth: 31.1%
[10]
  growth: 69.5%

## COc1ccc(-c2cc(-c3cccc4ccccc34)n3c(n2)nc2ccccc23)cc1OC
[1]
  growth: 44.7%
[2]
  growth: 19.8%
[3]
  growth: 75.8%
[4]
  growth: -0.816% (active)
[5]
  growth: 3.44% (active)
[6]
  growth: 11.5%
[7]
  growth: 48.1%
[8]
  growth: 24.2%
[9]
  growth: 10.5%
[10]
  growth: 65.4%

## O=C1NC(=O)c2c1c1c3ccccc3ccc1c1[nH]c3ccccc3c21
[1]
  growth: 15.8%
[2]
  growth: 12.2%
[3]
  growth: 19.4%
[4]
  growth: 1.2% (active)
[5]
  growth: 6.41% (active)
[6]
  growth: 35.9%
[7]
  growth: 11.3%
[8]
  growth: 23.5%
[9]
  growth: 18.6%
[10]
  growth: 28.8%

## C=CCn1c(SCC(=O)c2ccc(OC)cc2)nnc1-c1ccc(OC)cc1
[1]
  growth: 97.6%
[2]
  growth: 87.1%
[3]
  growth: 97.4%
[4]
  growth: 102%
[5]
  growth: 102%
[6]
  growth: 88.9%
[7]
  growth: 99%
[8]
  growth: 99.2%
[9]
  growth: 99.4%
[10]
  growth: 98.8%

## CCNC(=O)Oc1ccc(/C(=C(/C)c2ccc(Cl)cc2)c2ccc(OCCN3CCCC3)cc2)cc1
[1]
  growth: 87.5%
[2]
  growth: 95.8%
[3]
  growth: 93.3%
[4]
  growth: 97%
[5]
  growth: 80.6%
[6]
  growth: 83.2%
[7]
  growth: 96.8%
[8]
  growth: 73%
[9]
  growth: 71.4%
[10]
  growth: 88.8%

## O=C(CN1CCN(c2cc(=O)n(-c3ccccc3)c3ccccc23)CC1)Nc1ccc([N+](=O)[O-])cc1
[1]
  growth: 82.5%
[2]
  growth: 83.5%
[3]
  growth: 88.1%
[4]
  growth: 95.1%
[5]
  growth: 94.3%
[6]
  growth: 76.5%
[7]
  growth: 82.5%
[8]
  growth: 95.1%
[9]
  growth: 90.5%
[10]
  growth: 107%
